Screening data as filed in PubChem.
HT1080NT lethal: qHTS for induction of synthetic lethality in tumor cells producing 2HG: qHTS for the HT-1080-NT fibrosarcoma cell line; HT-1080-NT fibrosarcoma viability, CellTiter-Glo ATP luminescence, 48 h; hit rate 1.6% among 360,000; AID 686970, 2013; Potency, µM (doses to about 46.1 µM), without a hit: at the top dose activity, negative = less viability, hits mostly cytotoxic;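 also: NT is the 2HG producing partner of a matched IDH1 knockdown line; potency is read from the fitted curve at half-maximal effect; 0% = DMSO-treated cells and -100% = media-only wells without cells; nearly all actives have a fitted effect of over 55% in size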
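Toxicity toward the 2HG-producing NT line was scored as %Activity, normalised to DMSO and no-cell wells, from CellTiter-Glo luminescence after 48 hours' treatment.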
KB-3-1 tox: qHTS assay for MDR1-selective chemotherapeutics: Primary screen using the parental adenocarcinoma cell KB-3-1. KB-3-1 viability, CellTiter-Glo ATP luminescence, 72 h. AID 1347075, 2019. hit rate 1.4% among 400,000. Potency, µM (doses to about 46.1 µM), usual class: cytotoxic; also: potency is read from the fitted curve at half-maximal effect; nearly all actives have a fitted effect of over 60% in size
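Parental KB-3-1 viability, qHTS format: 72 h compound exposure, 37 °C; CellTiter-Glo; media-only wells and DMSO plates as controls; concentration-effect fits on corrected data.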
KB-V1 cytotox: qHTS assay for MDR1-selective chemotherapeutics: Primary screen using the drug-selected MDR subline cells KB-V1; KB-V1 MDR cells viability, CellTiter-Glo, 72 h; Potency, µM (series often up to 46.1 µM), most hits filed as cytotoxic; hit rate 3.4% among 400,000; AID 1347076, 2019; also: potency is read from the fitted curve at half-maximal effect; nearly all actives have a fitted effect of over 60% in size
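qHTS viability screen in drug-selected KB-V1 MDR cells: 72 h compound treatment at 37 degrees C, ATP luminescence end point.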
HT1080 IDH1KD tx: qHTS for induction of synthetic lethality in tumor cells producing 2HG: qHTS for the HT-1080-IDH1KD cell line | HT-1080 IDH1 knockdown viability, ATP luminescence, 48 h | Potency, µM (series often up to 46.1 µM), without a hit: at the highest dose activity, negative = toxicity, actives largely listed as cytotoxic | hit rate 2% among 360,000 | AID 686971, 2013;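 also: potency is read from the fitted curve at half-maximal effect; 0% = DMSO wells and -100% = cell-free medium wells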
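In this qHTS, HT-1080 cells depleted of IDH1 are exposed for 48 h at 37 °C to compound titrations. Toxicity is scored from CellTiter-Glo luminescence, with DMSO as full viability and medium alone as none.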
IL-1B inflam inh: qHTS for Inhibitors of Inflammasome Signaling: IL-1-beta AlphaLISA Primary Screen. THP-1 LPS/ATP IL-1B secretion, AlphaLISA, 16 h; hits give low values. activity change, % at 57.5 µM. hit rate 4.7% among 360,000; in the data active = activity change below about -50%; inconclusive = mostly about -30% to -49%
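THP-1 cells pretreated 1 hr with compounds (up to 57.5 uM final), then stimulated with LPS (250 ng/mL final) plus ATP (1.25 mM final); secreted IL-1B measured by AlphaLISA after 16 hr, decreased signal indicating inhibition.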
Active calls of the source: *; i = inactive; ? = inconclusive; · = no result shown; [ ] = remark or other dose. Most compounds without a hit are left out; they make up all but 8.8% or so of the library. Unless noted, calls follow the shape of the dose curve; as a rule, active = well fitted curve in the direction sought with a large enough effect; inconclusive = small, poorly fitted or top-dose-only effect, or another doubt; inactive = no such curve, though single readings can be large; an effect the other way counts as inactive or inconclusive. Unless noted, % is scaled to controls: 0 for no effect and ±100 for the full control effect.

SMILES	HT1080NT lethal	KB-3-1 tox	KB-V1 cytotox	HT1080 IDH1KD tx	IL-1B inflam inh
COc1cccc(Cl)c1NC(=O)N1CCN(c2cc(C)nc3ccccc23)CC1	-27%	i	?	?	-71*
OCc1cc(Br)ccc1OCc1nc2ccccc2s1	-6%	i	5.2µM*	-6%	54
CCNc1cc(N2CCN(S(=O)(=O)c3ccc4c(c3)CCCC4)CC2)ccc1[N+](=O)[O-]	5%	i	1.5µM*	-5%	11
Nc1sc(Cc2ccccc2)cc1C(=O)c1c(-c2ccccc2)[nH]c2ccccc12	7.3µM*	5.8µM*	13µM*	4.6µM*	-12
COc1ccc(OC)c(NC(=S)NCc2ccco2)c1	-1%	i	i	2%	-19
Cn1ccc(C(=O)NC(=S)N2CCSCC2)n1	12%	i	i	9%	23
COc1ccc2nc(NC(=O)C3CCN(S(=O)(=O)c4cccnc4)CC3)sc2c1	-1%	i	i	-4%	-23
CCc1nn(CC(=O)Nc2cccc(C(C)=O)c2)c(=O)c2cc3sccc3n12	·	i	i	·	·
CN1C(c2ccc(F)cc2)=CS/C1=C(\C#N)c1nnc2n1-c1ccccc1SC2	-26%	i	i	?	-79*
O=C(c1cn(Cc2ccccc2)nc1-c1ccccc1)N1CCN(c2ccccn2)CC1	?	10µM*	?	16µM*	7
CCC(=O)N[C@@H]1C=C[C@@H](CC(=O)NCc2ccccc2F)O[C@@H]1CO	21%	i	i	17%	3
NNc1nccc(Nc2ccccc2C(=O)O)n1	-11%	i	i	-18%	-67*
Cc1onc(-c2ccccc2Cl)c1C(=O)Nc1sc2c(c1C(N)=O)CCC(C)C2 (configuration not stated)	-4%	?	23µM*	-14%	-51*
S=c1[nH]c(=S)c2[nH]cnc2[nH]1	·	?	i	·	·
Cc1ccccc1CNC(=O)CN1C(=O)CCCc2ccccc21	·	i	i	·	·
CCCCc1ccc(NC(=O)CSc2nc(=O)n(CCCN3CCOCC3)c3c2CCC3)cc1	?	i	i	?	-83*
COc1ccc(OCc2ccc(-c3nc(C#N)c(N4CCN(C)CC4)o3)o2)cc1	·	i	i	·	·
O=C(c1ccc(Cl)c(Cl)c1)N1CCC(=O)N(C(COCc2ccc(Cl)cc2)Cc2ccccc2)CC1 (configuration not stated)	-16%	?	?	?	-73*
CCn1c(=O)c2cc(C(=O)NCCCN3CCN(C)CC3)sc2c2ccccc21	·	i	i	·	·
CC(C)(C)C(=O)NC(=S)NNC(=O)c1sc2ccccc2c1Cl	16µM*	9.2µM*	10µM*	12µM*	38
O=C(NC1CCN(C(=O)c2cccs2)CC1)c1ccccc1	13%	i	i	11%	-8
CC(=O)Nc1ccc(NC(=O)COc2ccc(-c3ccc(C#N)cc3)cc2)cc1	2%	i	i	-8%	2
COc1cc(/C=N/N=C2\CC3CCC2(C)C3(C)C)ccc1O (configuration not stated)	-19%	i	i	-1%	-13
CCN(CC)c1ccc(/C=N/NC(=O)c2cccc(S(=O)(=O)N3CCOCC3)c2)c(O)c1	?	7.3µM*	?	?	200
COc1ccc(/C=C/C(=O)NC(=S)NNC(=O)c2c(-c3ccccc3)noc2C)cc1	-13%	?	7.3µM*	?	9
SMILES	HT1080NT lethal	KB-3-1 tox	KB-V1 cytotox	HT1080 IDH1KD tx	IL-1B inflam inh
Cc1ccc(Nc2nc(Cl)nc(N(C)C#N)n2)cc1	?	i	i	?	-114*
COc1ccc(C(=O)c2cc(C(C)=O)c(Nc3ccccc3)s2)cc1	?	?	16µM*	?	?
CCCCNC(=S)N(C)/N=C/c1ccc(OCc2ccc(C(=O)OC)cc2)c(OC)c1	13%	i	13µM*	20%	-2
O=C(NN=Cc1ccc(Cl)cc1Cl)C1CC1	17%	i	15µM*	?	-2
COC(=O)c1c(NC(=O)C2SC(=NC3CCCCC3)C(C(N)=O)=C2N)sc2c1CCCC2 (configuration not stated)	5%	i	i	5%	15
Cc1ccc2c(c1)C1CN(C)CCC1N2S(=O)(=O)c1cccc(C(F)(F)F)c1 (configuration not stated)	-22%	i	i	-9%	-20
Cc1cc(C)nc(/N=C(\N)Nc2ccc([N+](=O)[O-])cc2)n1	4%	?	?	15%	-57*
CCOC(=O)c1ccc(NC(=O)Cc2ccc(-n3c(CC)nc4cccnc43)cc2)cc1	·	i	i	·	·
Cc1ccc(/C=N/NC(=O)c2cccs2)cc1[N+](=O)[O-]	16%	i	15µM*	16%	-2
O=C(NCCc1ccc(Cl)cc1)c1ccc2c(c1)OCCO2	1%	i	i	-4%	0
Clc1ccc(CNc2ccc(CNc3ncn[nH]3)cc2)c(Cl)c1	-9%	i	i	?	-25
CCCCn1c(N)c(N(CC(C)C)C(=O)c2ccc(N3C(=O)CCC3=O)cc2)c(=O)[nH]c1=O	10%	i	i	30%	-3
CCSc1ncc(/C=N/Nc2ccc([N+](=O)[O-])cc2)n1C	13µM*	i	i	13µM*	-11
NC(=S)N/N=C/c1coc2c(ccc3ccccc32)c1=O	3%	6.5µM*	5.2µM*	6%	1
Cc1cc(Cl)ccc1OC(C)C(=O)Nc1cnn(CCCC(=O)O)c1 (configuration not stated)	8%	i	i	9%	13
FC(F)(F)c1ccc(Oc2ccc3c(C(F)(F)F)cc(C(F)(F)F)nc3n2)cc1	12%	i	i	6%	-10
O=S(=O)(c1ccccc1)c1cnc(-c2cccnc2)nc1-c1ccccc1	6%	i	8.2µM*	1%	22
